The record followed here is PubChem BioAssay AID504727 (Broad Institute, 2011).

Active and inactive are the calls of the source.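 The calls were made as follows: active = fitted half-maximal concentration AC50 at or below ten times the highest valid tested dose, with signal falling as DNA is displaced (actives reach about 34 µM in these data); inconclusive = flat fit at moderate signal loss, or poor fit quality; inactive = the rest, including signal rising instead of falling.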

This test is described as follows: acridine orange-DNA binding displacement – biochemical, fluorescence polarization, cherry-picked samples, set 2, artefact control for KSHV LANA DNA-binding inhibitor project, dose response (AID 504727). The note with it: series mostly up to 35 µM. A general note: Fluorescence polarisation rises when a labelled molecule tumbles more slowly, as on binding a larger partner.
For `O=C(O)C1C2C=CC(CC2)C1C(=O)O` (stereo not drawn), the AC50 result was “inactive”.

`O=S(=O)(O)c1cc(O)c(N=Nc2ccc(O)cc2O)c2ccccc12`: the AC50 entry is “inactive”.

Take `COc1cccc(NC(=O)N(CCN(C)C)C(C)c2cccnc2)c1` (stereo not drawn): the AC50 result is “inactive”.

`O=C(CSc1cccc2cccnc12)N/N=C/c1ccc(O)cc1`: the AC50 entry was “inactive”.

Turning to `CCC(=O)Nc1cccc(C(=O)/C=C/c2ccccc2)c1`, the AC50 result was “inactive”.

Take `CNc1c2cccc(C)c2nc2c(C(=O)NCCN(C)C)cccc12`: the concentration at half-maximal activity (AC50) is 6.16 µM (active).

On to `CCC1(c2ccccc2)NC(=O)N(CC(=O)Nc2ccc(OC)nc2)C1=O` (stereo not drawn), for which the AC50 was 7.64 µM (active).

In the case of `CC(=O)N(C(C)=O)N1C(=O)c2cccc3c(N4CCOCC4)ccc(c23)C1=O`, the AC50 result is “inactive”.

`CCN(CC(=O)Nc1ccc(OC)cc1)C(=O)c1cc([N+](=O)[O-])ccc1N1CCOCC1`: the AC50 entry was “inactive”.

Regarding `Cn1c2ccccc2c2cnn(CC(=O)Nc3cccc(F)c3)c(=O)c21`, the AC50 entry was “inactive”.

Consider `O=c1c2c(nc3cc(-c4ccc(F)cc4)[nH]n13)CCC2`, for which the AC50 entry was “inactive”.

Regarding `CCCCN(C(=O)C(C)Oc1ccc(Br)cc1)c1c(N)n(CC(C)C)c(=O)[nH]c1=O` (stereo not drawn), the AC50 entry was “inactive”.

As for `COc1cc(OC)cc(-c2c(-c3ccsc3)c3cc(Br)ccc3n2C)c1`, the AC50 entry was “inactive”.

On to `Cc1cc(C)c2c(c1)NC(C(=O)O)C1CC=CC21` (stereo not drawn), for which the AC50 entry was “inactive”.

`Cc1c(C)n(CCC(=O)O)c2ccccc12`: the AC50 entry is “inactive”.

For `CCN(C(=O)COC(=O)CCCOc1ccc(Cl)cc1C)c1c(N)n(Cc2ccccc2)c(=O)[nH]c1=O`, the AC50 entry is “inactive”.

With `Cc1cc(NC(=O)CCC(=O)N(CCC(C)C)C(C(=O)NC2CCCC2)c2cccnc2)no1` (stereo not drawn), the AC50 entry is “inactive”.

In the case of `COc1ccc(NC(=O)CN(C)CC(=O)Nc2ccc(N3CCOCC3)cc2)c([N+](=O)[O-])c1`, the AC50 entry is “inactive”.

Take `Cn1c(=O)oc2cc(S(=O)(=O)CCC(=O)N3CCN(c4ccccc4F)CC3)ccc21`: the AC50 result is “inactive”.

In the case of `O=C(O)CC1(CC(=O)NCc2ccncc2)CCCCC1`, the AC50 result was “inactive”.

For `CC(C)(C)OC(=O)N1CCC[C@H]1c1nnc(SCc2cccc(Cl)c2)o1`, the AC50 entry was “inactive”.

Turning to `O=C(CSc1nc2ccccc2[nH]1)Nc1cccc(S(=O)(=O)N2CCOCC2)c1`, the AC50 entry was “inactive”.

On to `O=C(Nc1cc(Cl)ccc1-n1cncn1)c1cccs1`, for which the AC50 result was “inactive”.

As for `COc1cc(SC)ccc1C(=O)OCC(=O)N1CCN(C(C)=O)CC1`, the AC50 entry was “inactive”.

For the compound `CN(C)CCNc1ccc2ncn3c4ccc(O)cc4c(=O)c1c23`, the concentration at half-maximal activity (AC50) was 8.68 µM (active).

Turning to `CC(C)=C1C2C=CC1C(C(=O)Nc1cc(C)ccc1C)C2C(=O)O` (stereo not drawn), the AC50 entry is “inactive”.

Take `O=C1C(=Cc2ccco2)CCC1=Cc1ccco1`: the AC50 entry is “inactive”.

Take `O=C(/C=C/c1ccco1)Nc1ccccc1C(=O)Nc1cccc(C(=O)O)c1`: the AC50 result is “inactive”.

On to `O=C(O)c1ccc2c(c1)C(=O)/C(=C\c1ccco1)C2=O`, for which the AC50 entry is “inactive”.

Take `Nc1c(/C=C2/C=CC(=O)C(O)=C2)c(=O)nc2sc(CC(=O)N3CCCCC3)nn12`: the AC50 entry was “inactive”.

Regarding `O=c1[nH][nH]cc1C=Nc1ccc(Cl)cc1Cl`, the AC50 entry was “inactive”.

With `Cc1cnc(NC(=O)Cc2c[nH]c3ccccc23)s1`, the AC50 entry is “inactive”.

As to `COc1ccc(Cl)cc1C(=O)NNC(=O)c1cc2ccccc2o1`, the AC50 result was “inactive”.

As to `CCN(CC)CCCNc1ccc2ncn3c4ccc(O)cc4c(=O)c1c23`, the AC50 is 6.91 µM (active).

With `NNc1nc2sc3c(c2c(=O)n1C1CCCCC1)CCN(Cc1ccccc1)C3`, the AC50 entry is “inactive”.

Take `Nc1ccc(-c2c3ccc(=O)cc-3oc3cc(O)ccc23)cc1C(=O)O`: the concentration at half-maximal activity (AC50) is 1.07 µM (active).

With `O=C(O)c1cccc(NC2=Nc3cccc4cccc2c34)c1`, the AC50 result was “inactive”.

As to `C=C(C)C(=O)Nc1cccc(C2=NOC3(C2)C[C@@H](C(N)=O)N(C(=O)C2(C)CC2)C3)c1` (stereo partly drawn), the AC50 result is “inactive”.

Usually AC50 stands for the midpoint of the concentration-response curve, whichever way the signal moves.
